The entries come from a sample that favours hits as a whole.
Tgondii IFNg: inhibitors of Toxoplasma gondii growth with IFN-gamma. Toxoplasma gondii growth in IFN-gamma-treated host cells; stronger effect = lower value. AID 1259416. 69,000 compounds, 3.8% hits. activity change, negative = inhibition, % (test concentration not listed); in the data active = activity change below about -70%, passing the limit was not always enough;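 also: host cells are HeLa cells infected with Toxoplasma gondii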
The depositor's hits bear a star; ! = not confirmed by another sample.

SMILES	Tgondii IFNg
CSc1ccc(C2c3[nH]c4ccccc4c3CCN2C(=O)c2ccc3c(c2)OCO3)cc1 (stereo not drawn)	209
COc1ncccc1-c1ccc(NC(=O)c2cccnc2)c(C)c1	-85*
Cc1ccc2c(c1C)-n1cccc1C1(CCN(C(=O)CC3CCCCC3)CC1)N2	27
COC(=O)c1sccc1NC(=O)c1nc(-c2ccc(C)cc2)n2c1CCCCC2	-97*
COc1ccccc1C(=O)NCCc1csc(-c2cccc(F)c2)n1	-78*
N#Cc1c(NC(=O)C2CC(=O)OC23CCCCC3)sc2c1CCCCC2 (stereo not drawn)	-91*
Cc1ccc(-c2coc(-c3ccc(NC(=O)Nc4ccc5c(c4)OCO5)cc3)n2)c(C)c1	19
O=C(Cn1c(=O)cc(-c2nc(C3CC3)no2)c2ccccc21)NC1CCCCC1	-8
O=C(Cc1ccc(F)cc1)N1CCn2cc(Cn3cncn3)nc2C1	6
COc1ccc2c3c([nH]c2c1)[C@@H](CO)NCC31CN(Cc2cc(F)ccc2F)C1	-9
Cc1cc(C(=O)N2CCCC3(CCN(C)CC3)CC2)nc(C)n1	-30
CCOc1ccccc1NS(=O)(=O)c1cccs1	3
CO[C@H]1CC(O[C@@H]2/C(C)=C/C[C@@H]3C[C@@H](C[C@]4(C=C[C@H](C)[C@@H](C5CCCCC5)O4)O3)OC(=O)[C@@H]3C=C(C)[C@@H](O)[C@H]4OC/C(=C\C=C\[C@@H]2C)[C@]43O)O[C@@H](C)C1O[C@H]1C[C@H](OC)[C@@H](O)[C@H](C)O1 (stereo partly drawn)	-73*
O=C(Cn1c(=O)ccc2cc(S(=O)(=O)N3CCCC3)ccc21)NCc1ccc2c(c1)OCO2	38
CCCN1C(=O)CCc2cc(NC(=O)c3ccc(F)c(Cl)c3)ccc21	-82*
CC(C)(N)COC12CC3CC(CC(C3)C1)C2	37
CCOC(=O)c1cccc(NC(=O)c2ccccc2OCC)c1	-34
CO[C@H]1CN(C)C(=O)c2cc(NC(=O)C3CCCCC3)ccc2OC[C@@H](C)N(Cc2cccnc2)C[C@H]1C	69
O=C(c1ccccc1)N1[C@H](CO)[C@@H](c2ccccc2)C12CN(Cc1nccs1)C2	34
O=C(O)c1ccccc1Nc1ccccc1	-13
Cc1cccc(-c2nn3c(c2-c2ccnc4ccc(C(N)=O)cc24)CCC3)n1	-78*
Clc1cccc(-c2nnc(-c3nc(NCCC4=CCCCC4)c4ccccc4n3)o2)c1	-83*
CS(=O)(=O)N1C[C@@H]2N[C@H](C1)[C@@H]2c1ccc(-c2ccccc2)cc1	-67
CCOC(=O)c1cnc2c(-c3ccccc3)c(C(F)(F)F)sc2c1N1CCOCC1	-93*
CCc1cc2c(=O)n(Cc3ccco3)c(SC)nc2s1	28
SMILES	Tgondii IFNg
Cc1nc2ccncc2cc1C(=O)N1CCN(C)C(=O)C1	3
O=C(Nc1ccccc1)Nc1nc(=O)c2ccccc2s1	143
Cc1[nH]c(-c2ccc(F)cc2)nc1C(=O)O	-34
Cc1nn(C)c(N2CCOCC2)c1CN1CCCC(C(=O)c2ccccn2)C1 (stereo not drawn)	-15
N#C[C@@H]1[C@H](c2ccccc2C2=CCCCC2)[C@@H](CO)N1S(=O)(=O)c1ccccc1	-9
COC(=O)c1cc(C#N)c(C)nc1Sc1nccn1-c1cc(Cl)ccc1Cl	-4
O=C1c2cccc3cccc(c23)C(=O)N1c1ccc2ncccc2c1	-36
CC(=O)O[C@]1(C(C)=O)CC[C@H]2[C@@H]3C=C(C)C4=CC(=O)CC[C@@H]4[C@H]3CC[C@@]21C	-21
Cc1nc(CN2CCC3(CC2)NC(=O)CC3c2cnn(C)c2)cs1 (stereo not drawn)	-25
CO[C@@H]1CN(C)C(=O)c2ccc(NC(=O)c3cccc(F)c3)cc2OC[C@H](C)NC[C@@H]1C	56
COC(=O)c1cc2n(n1)CCCN(C(=O)C(=O)c1cccnc1)C2	0
O=C(O)c1nccnc1C(=O)NCc1csc2ccc(Cl)cc12	13
CC1CCN(c2ncnc3c2cnn3CC(=O)Nc2ccc(F)cc2F)CC1	12
CC(=O)N1CCN(c2nc(C)cc(C)n2)CC1	17
Cc1nc(Cn2ccnc2-c2ccc(N(C)C)nc2)nc2c1CCCC2	0
CCn1c(C2CCNCC2)nn(CCOc2ccc(C)cc2C)c1=O	-49
COc1ccc(C(=O)N2CCc3c([nH]c4ccccc34)C2c2cccnc2)cc1OC (stereo not drawn)	70
CN1C(=O)CCC12CCN(c1ccc(C#N)cn1)CC2	365
COc1cc2c(cc1OC(C)C)[C@H](c1ccc(Cl)cc1)N(c1ccc(N(C)CC3CCC(N4CCN(C)C(=O)C4)CC3)cc1)C(=O)C2 (stereo partly drawn)	-79*
COCc1nc(NCCN2CCC(c3ccccc3)C2)c2cnn(C)c2n1 (stereo not drawn)	-5
CCCCN(Cc1ccccc1)C(=O)c1cc2cccnc2n(Cc2ccc(F)cc2)c1=O	20
Cc1cc(C)c(C)c(OCCCNC(=O)c2cncnc2C)c1	20
COc1cc2sc(NC(=O)Cc3c(C)noc3C)nc2cc1Cl	-79*

Source: PubChem BioAssay
